Source: PubChem (The Scripps Research Institute Molecular Screening Center)
DAX1 inh-1: inhibits human nuclear receptor DAX1 | P51843 | HEK293 Gal4-DAX1 luciferase reporter, luminescence | inhibition, % at 6.75 µM | actives 0.99% (n = 340,000) | AID 504766;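 active = inhibition above the mean over all tested compounds plus 3 SD, cut at about 4.2% in these data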;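 note: inhibition shows as a rise in luminescence from relieved DAX1 repression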
AHR activator: activators of human aryl hydrocarbon receptor | AID 2796 | AHR-responsive luciferase reporter cells, luminescence | activation, % at 5 µM | P35869 | actives 2.5% (n = 320,000); in the data active = activation above about 47%
Target sequence (P35869 whole entry, looked up): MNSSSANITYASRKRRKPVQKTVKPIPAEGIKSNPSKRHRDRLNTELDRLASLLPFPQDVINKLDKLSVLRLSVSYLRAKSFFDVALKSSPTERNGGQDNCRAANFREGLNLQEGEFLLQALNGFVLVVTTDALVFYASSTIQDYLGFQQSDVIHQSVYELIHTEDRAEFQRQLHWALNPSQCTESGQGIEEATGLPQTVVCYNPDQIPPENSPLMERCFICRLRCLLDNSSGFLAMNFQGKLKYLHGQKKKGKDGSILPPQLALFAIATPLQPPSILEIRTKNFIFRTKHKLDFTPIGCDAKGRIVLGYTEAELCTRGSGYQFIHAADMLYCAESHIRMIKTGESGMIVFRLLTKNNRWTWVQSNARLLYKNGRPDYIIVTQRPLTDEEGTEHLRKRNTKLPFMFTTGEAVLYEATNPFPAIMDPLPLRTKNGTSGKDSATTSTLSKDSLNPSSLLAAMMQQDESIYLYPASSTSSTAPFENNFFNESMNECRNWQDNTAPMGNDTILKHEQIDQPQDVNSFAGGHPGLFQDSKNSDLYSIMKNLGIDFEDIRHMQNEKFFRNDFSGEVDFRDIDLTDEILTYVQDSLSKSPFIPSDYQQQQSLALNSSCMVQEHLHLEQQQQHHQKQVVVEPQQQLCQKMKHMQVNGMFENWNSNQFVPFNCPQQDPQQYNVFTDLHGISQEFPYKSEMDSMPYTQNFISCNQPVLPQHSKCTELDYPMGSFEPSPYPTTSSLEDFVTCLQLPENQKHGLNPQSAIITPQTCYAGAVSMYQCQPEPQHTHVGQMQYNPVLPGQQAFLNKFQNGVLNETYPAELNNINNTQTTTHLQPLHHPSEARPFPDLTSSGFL
hgDAF12 agonist: agonists of H. glycines DAF-12 nuclear receptor. HEK293 GAL4-hgDAF12 UAS-luciferase reporter, agonist luminescence; normalized to butyrate control. activation, % at 6.8 µM. actives 1.8% (n = 370,000). AID 687014;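 active = activation above a cutoff set at the mean of all screened compounds plus 3 SD, cut at about 10% in these data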
ssDAF12 agonist: activates DAF-12 receptor from parasite S. stercoralis; HEK293 ssDAF-12/GRIP1 lit1-tk-luc reporter, luminescence; % of 3 µM dafachronic acid response; activation, % at 6.8 µM; actives 1% (n = 370,000);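 active = activation above the mean over all tested compounds plus 3 SD, cut at about 0.9% in these data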
hcDAF-12 act: activates DAF-12 receptor from parasite H. contortus. HEK293 hcDAF-12 lit1-tk-luc reporter, luminescence; 0% DMSO, 100% Δ7-dafachronic acid. activation, % at 6.8 µM. actives 1.4% (n = 370,000);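 active = activation above the mean of all tested compounds plus 3 SD, cut at about 5.5% in these data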
DAX1 inh-2: DAX1 (NR0B1) inhibition, primary screen | HEK293T StAR-luciferase reporter, SF-1/DAX-1 repression relief | inhibition, % at 6.8 µM | actives 1.1% (n = 370,000) | AID 652010;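 active = inhibition above the mean over all tested compounds plus 3 SD, cut at about 3.6% in these data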;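 note: higher inhibition means more luminescence from relief of DAX-1 repression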
Hits are given with their value; - = inactive; . = no result given. Compounds with a hit are over-represented: about 5.7% of the library has one in this group of screens.

SMILES	DAX1 inh-1	AHR activator	hgDAF12 agonist	ssDAF12 agonist	hcDAF-12 act	DAX1 inh-2
CSc1nnc2c3cc(F)ccc3n(C)c2n1	-	-	-	1.0	-	-
COc1ccc(NC(=O)C2CC2)cc1OC1CCCC1	-	-	.	.	.	.
CS(=O)(=O)N(CC(=O)Nc1ccc(Br)cc1F)C1CCCCC1	-	55	-	-	-	-
CCc1nnc(NC(=O)c2ccc3c(=O)n4c(nc3c2)CCC4)s1	4.2	.	-	-	-	4.4
COc1cc(NC(=S)Nc2cccc(C)n2)cc(OC)c1OC	-	69	-	-	-	-
Nc1cccc(-c2cnc3ccccc3n2)c1	-	-	-	-	-	-
COc1ccc(OC)c(CCNC(=O)CC2Oc3ccccc3NC2=O)c1 (configuration not stated)	-	52	-	-	-	-
O=C(NC(=Nc1nc2ccccc2o1)NC(=O)c1ccccc1)c1ccccc1	-	-	-	-	-	-
COc1ccccc1/C=C/C(=O)NC(=S)NC(C)C	-	68	-	-	-	-
O=C(COC(=O)c1ccc(S(=O)(=O)N2CCCC2)cc1)Nc1cccc(Cl)c1	-	-	-	-	-	-
COc1ccccc1N/C(N)=N/c1nc(C(F)(F)F)cc(=O)[nH]1	-	49.9	-	-	-	-
Cc1ccc(S(=O)(=O)CCC(=O)OCC(=O)N2CCc3ccccc32)cc1	-	-	-	-	-	-
CC(=O)C(Cc1ccccc1)NC(=O)CN1c2cccc3cccc(c23)S1(=O)=O (configuration not stated)	-	-	-	-	-	-
Cc1cccc(C)c1NC(=O)COC(=O)c1cc(=O)[nH]c2ccccc12	-	-	-	-	-	-
Cc1ccc(C(=O)CCS(=O)(=O)c2ccc(F)cc2)cc1	-	-	-	-	-	-
O=C(NC1CCCCC1)c1ccc([N+](=O)[O-])o1	-	-	.	.	.	.
COc1cc(/C=C/CO)ccc1O[C@@H]1O[C@H](CO)[C@@H](O)[C@H](O)[C@H]1O	4.7	-	-	-	-	-
COc1ccc(C(=O)Nc2cnc3ccccn3c2=O)cc1	-	-	11.7	-	-	-
Nc1n[nH]c(-c2ccc(Br)cc2)c1Cl	-	62	-	-	-	-
Cc1ccc(NC(=O)/C=C\C(=O)NCC(=O)O)cc1C	-	-	-	-	-	-
Cc1ccc(S(=O)(=O)N2CCN(C(=O)c3n[nH]c(=O)c4ccccc34)CC2)c(C)c1	-	-	-	-	-	-
CC(=O)N1N=C2c3ccccc3CCC2C1c1cccs1 (configuration not stated)	.	60	-	-	-	-
CC[C@]12CCCN3CCc4c(n(c5ccccc45)[C@@](O)(C(=O)OC)C1)[C@@H]32	5.0	-	-	-	-	-
Cc1ccc(-c2nnc(SCC(=O)NC3CCCC3)n2C)cc1	-	-	-	-	-	-
Cc1c(/C=N/NC(=O)c2cc(C(C)(C)C)[nH]n2)c2ccccc2n1C	-	73	-	-	-	-
SMILES	DAX1 inh-1	AHR activator	hgDAF12 agonist	ssDAF12 agonist	hcDAF-12 act	DAX1 inh-2
O=c1[nH]c2ccccc2c2cn(-c3ccccc3)nc12	-	64	-	-	-	-
CCN(CC)c1ccc(/C=C(\C#N)c2ccccn2)cc1	-	-	.	.	.	.
Cc1ccc(C)c(NC(=O)c2ccccn2)c1	-	-	-	-	-	-
CC(=O)Nc1cccc(NC(=S)Nc2cccc(Cl)c2Cl)c1	-	-	-	-	-	-
COc1ccc(OCC(=O)N/N=C(\CCC(=O)O)c2cccs2)cc1	-	-	-	-	-	-
Cc1ccc(-c2nc3cc(NC(=O)C(C)C)ccc3o2)cc1C	-	-	-	-	-	-
CCOc1ccccc1NC(=O)C(C)N1C(=O)c2ccccc2S1(=O)=O (configuration not stated)	-	-	-	-	-	3.7
COc1ccc(OC)c(C(=O)CSc2nc3ccccc3n2CC(=O)NC(C)(C)C)c1	-	-	-	-	-	-
FC(F)(F)c1cnc(COc2cc(Cl)cc(Cl)c2)c(Cl)c1	5.8	-	-	-	-	-
COc1ccc(CNC(=O)Cn2ncn3c(cc4ccccc43)c2=O)cc1	-	-	-	-	-	-
Cc1c(CC(=O)NCCCC(=O)O)c(=O)oc2c(C)c3oc4c(c3cc12)CCCC4	4.9	-	-	-	-	-
COC(=O)c1ccccc1NC(=S)NC(=O)COc1ccccc1	-	-	-	-	-	-
COc1ccccc1N/N=C1\COC(C)(C)CC1=O	4.8	-	-	-	-	-
CC(=O)Nc1ccc2c(c1)Cc1c(F)cccc1-2	-	.	11	-	-	4.3
COCCCNC(=S)NNC(=O)c1cc(-c2cccnc2)nc2ccccc12	-	.	-	-	-	-
COC(=O)C1CN(Cc2ccc(OC)cc2)CCS(=O)(=O)N1Cc1cn(Cc2ccc(F)cc2)nn1 (configuration not stated)	.	.	-	-	-	-
CSc1nsc(SCC(=O)Nc2ccc(NC(C)=O)cc2)n1	-	-	-	-	-	-
O=C(O)C(O)c1ccco1 (configuration not stated)	-	.	.	.	.	.
COc1cc(/C=C(\C#N)c2nc3ccccc3[nH]2)cc(OC)c1O	-	-	-	-	-	-
Cc1cc(=O)[nH]c(SCc2cccc3cccnc23)n1	5.2	-	-	-	-	-
Cc1ccc(NC(=O)CSCC(=O)N=c2sccn2C)cc1	-	-	-	-	-	-
CCn1c(CNc2ccc(F)cc2)nnc1SCC(=O)Nc1ccccc1OC	-	-	-	-	-	-
c1ccc(OCCSc2nc3ccccc3[nH]2)cc1	4.7	-	-	-	-	-
Nc1cccnc1Sc1cc(Cl)c(Cl)cc1Cl	-	59	-	-	-	-
COC1=CC(=O)OC(c2ccccc2)C1 (configuration not stated)	.	.	-	-	-	-
Cc1ccsc1/C=C1/SC(N2CCOCC2)=NC1=O	.	-	.	.	.	.
N#C/C(=C(/O)CCl)c1nc2ccccc2[nH]1	-	-	-	1.0	-	-
O=C1C=C(N2CCCCC2)C2(CCCCC2)O1	-	-	-	-	-	-
